Pol eta inh-1: blocks human DNA polymerase eta activity; Potency, µM (doses to about 114 µM), inactives show top-dose activity change, negative = inhibition, usual class: inhibitors; hit rate 1.2% among 390,000; recombinant Pol eta, fluorescent DNA replication assay; Q9Y253; also: potency is read from the fitted curve at half-maximal effect; % is scaled to controls: 0 for no effect and ±100 for the full control effect
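Pol eta at 10 nM preincubated with compounds 15 min at room temperature; reaction started with fluorescent substrate (50 nM final) and read kinetically at 0 and 10 min.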
WRN inhibitor: inhibitors of human WRN helicase; WRN helicase unwinding, fluorescent forked duplex, kinetic; Potency, µM (top dose mostly 114 µM), without a hit: at the highest dose activity change, negative = inhibition, actives largely listed as inhibitors; hit rate 0.46% among 360,000; AID 651768; also: potency is read from the fitted curve at half-maximal effect; % is scaled to controls: 0 for no effect and ±100 for the full control effect; nearly all actives have a fitted effect of over 55% in size
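Primary qHTS, 1536-well format. 20 nM WRN + compound, 15 min RT; start with 100 nM forked fluorophore/quencher duplex, 2 mM ATP (final); kinetic read ex 525/em 598 nm.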
POLB inh: blocks human DNA polymerase beta activity; P06746; Pol beta primer extension/strand displacement, fluorescence kinetic; Potency, µM (highest dose often 114 µM), inactives show at the highest dose activity change, negative = inhibition, hits mostly inhibitors; hit rate 1.3% among 340,000; also: potency is read from the fitted curve at half-maximal effect; % is scaled to controls: 0 for no effect and ±100 for the full control effect
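Reaction started by 50 nM substrate onto compound-treated Pol beta (10 nM, 15 min preincubation, room temperature); plates read at 0 min and 10 min. Normalized concentration-effect data fitted by four-parameter Hill equation.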
PI5P4K alpha inh: blocks human PI5P4K alpha kinase activity. hit rate 1.2% among 330,000. P48426. PI5P4Kalpha enzyme, ADP-Glo luminescence, 60 min; hits give low values. max response, %; active = max response of -50% or lower; inconclusive = between -30% and -50%; inactive = -30% or higher; also: value at the top dose of about 77 µM; % is scaled to controls: 0 for no effect and ±100 for the full control effect
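Enzyme plus substrate dispensed, test compounds pinned in, then ATP (5 microM final) added. After 60 min at RT, ADP-Glo reagent 1 for 45 min and reagent 2 for 30 min preceded luminescence imaging.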
POLI inh: blocks human DNA polymerase iota activity. Q9UNA4. Pol iota fluorescent replication assay, 10 min. Potency, µM (doses to about 115 µM), without a hit: at the top dose activity, negative = inhibition, hits mostly inhibitors. hit rate 1% among 390,000; also: potency is read from the fitted curve at half-maximal effect
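Fluorescent replication assay read twice, at 0 min and 10 min after adding 50 nM (final) substrate. Enzyme (10 nM) and compounds were first incubated 15 min at room temperature; enzyme-free buffer wells were negative controls.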
Pol kappa inh-1: blocks human DNA polymerase kappa activity | purified Pol kappa, fluorescent DNA synthesis assay, 10 min | hit rate 0.53% among 400,000 | Q9UBT6 | AID 588579 | Potency, µM (series often up to 107 µM), inactives show top-dose activity, negative = inhibition, actives largely listed as inhibitors; also: potency is read from the fitted curve at half-maximal effect; % is scaled to controls: 0 for no effect and ±100 for the full control effect
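Pol kappa 10 nM + cpd, 15 min RT; start w/ substrate 50 nM final; fluorescence kinetic read, 0 and 10 min. Neg ctrl: buffer, no enzyme.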
Pol kappa inh-2: confirmation of human DNA polymerase kappa inhibitors; shares compounds with Pol eta inh-1; purified Pol-kappa, fluorescent strand-displacement substrate; Potency, µM, hits mostly inhibitors; hit rate 76% among 920; AID 720501; also: potency is read from the fitted curve at half-maximal effect
Pol eta inh-2: Pol eta (human) inhibition, cherry-pick confirmation | shares compounds with Pol eta inh-1 | Pol eta primer extension, TAMRA/BHQ fluorescence, 10 min | Potency, µM, most hits filed as inhibitors | hit rate 64% among 2,600 | AID 720502; also: potency is read from the fitted curve at half-maximal effect
* marks the source's active call; other numbers are inactive results; ? = inconclusive; · = not tested or not shown; [ ] = another dose, or the depositor's remark. Compounds with a hit are over-represented: about 2.8% of the library has one in this group of screens. Unless noted, calls follow the shape of the dose curve; as a rule, active = well fitted curve in the direction sought with a large enough effect; inconclusive = small, poorly fitted or top-dose-only effect, or another doubt; inactive = no such curve, though single readings can be large; an effect the other way counts as inactive or inconclusive.

SMILES | Pol eta inh-1 | WRN inhibitor | POLB inh | PI5P4K alpha inh | POLI inh | Pol kappa inh-1 | Pol kappa inh-2 | Pol eta inh-2
CC(=O)Nc1ccc(NC(=O)c2ccc3c(c2)NC(=O)c2ccccc2S3)cc1 | -23% | · | 8% | · | -12% | 5% | · | ·
CC(=O)CCc1c(C)nc2ccc(C(=O)O)cc2c1Cl | 20µM* | -9%[11.6 µM] | ? | 2 | ? | -51% | · | 30*
COCCCn1c(=O)c2ccccc2n(Cc2cc(C(=O)OC)ccc2OC)c1=O | -18% | 5% | 19% | -2 | 47% | -14% | · | ·
O=C(O)COn1c(-c2ccccc2)nc2ccc([N+](=O)[O-])cc21 | 18µM* | -13%[11.6 µM] | 35µM* | ? | ? | ? | · | ?
Cc1cc(C(=O)Nc2sc3c(c2C#N)CCCC3)no1 | -13% | -3% | 3% | · | ? | -8% | · | ·
O=C(O)C1C2C=CC3(O2)C1C(=O)N1c2ccccc2C2OCCC2C13 (stereo unspecified) | 35µM* | -23%[57.1 µM] | 40µM* | · | ? | -33% | · | ?
COC(=O)C1=C(N)OC2=C(C(=O)CC(C)(C)C2)C1c1cc2c(cc1Cl)OCO2 (stereo unspecified) | -7% | 11% | -16% | 3 | 26% | -2% | · | ·
Cc1cccn2c(=O)c3cc(S(=O)(=O)c4ccccc4)c(=N)n(Cc4ccc(F)cc4)c3nc12 | -18% | 1% | 11% | -3 | 15% | 3% | · | ·
Nc1cc2c(cc1[N+](=O)[O-])OCO2 | 45µM* | -21%[57.1 µM] | 28µM* | -60* | ? | ? | · | ?
C=CCc1ccccc1OCCSc1nc(-c2ccc(C(C)(C)C)cc2)nc2cc(=O)[nH]n12 | ? | · | 40µM* | · | ? | -32% | · | 76*
O=C(Nc1ccc(O)cc1)c1ccc2c(c1)C(=O)N(Cc1ccco1)C2=O | 14µM* | ? | 1% | -57* | ? | -28% | · | 67*
Oc1ccc(N=Nc2ccccc2-c2nn[nH]n2)c(O)c1 | 22µM* | -16%[11.6 µM] | 32µM* | -63* | 11% | 16% | · | 54*
O=C(Nc1ccc(-c2nc3ccccc3o2)cc1)c1cc(-n2cnnc2)ccc1Cl | -7% | -4% | -3% | -5 | -173% | -3% | · | ·
S=c1[nH]nc(-c2ccco2)n1/N=C/C=C/c1ccco1 | 28µM* | ? | 35µM* | -69* | 11µM* | 79µM* | · | 85*
COc1ccc([C@H]2N[C@]3(CCCN(CC4CCCCC4)C3=O)[C@H]3C(=O)N(Cc4ccccc4)C(=O)[C@@H]23)cc1 | -13% | 3% | · | 1 | · | · | · | ·
C=CCn1c(SCC(=O)NC(=O)NCc2ccco2)nc2sc(C)c(C)c2c1=O | ? | -10% | 0% | -5 | ? | -15% | · | ·
C/C(=N/NC(=O)CNC(=O)c1ccc2c(c1)OCO2)c1ccc2c(c1)CCCC2 | 4% | -2% | 8% | 4 | 49% | -5% | · | ·
Cc1ccc(S(=O)(=O)Nc2nc(CN3CCOCC3)nc3sc(C(=O)O)c(C)c23)cc1 | 13µM* | -5%[11.6 µM] | · | -20 | · | · | · | 30*
Cc1coc2c(C)c3oc(=O)c(CCC(=O)NCCc4ccccc4)c(C)c3cc12 | 7% | · | -3% | · | 2% | -3% | · | ·
O=C1c2ccccc2S(=O)(=O)c2cc(N3CCN(C(=O)c4ccccc4)CC3)ccc21 | -14% | -6% | · | 2 | 5% | -7% | · | ·
CCCN1CCN(CCCNC(=O)CN2C(=O)COc3ccc(C(C)(C)C)cc32)CC1 | -7% | -1% | · | 0 | · | · | · | ·
O=C1CSC(=S)N1/N=C/C=C/c1ccccc1 | 14µM* | -28% | 28µM* | -63* | 20µM* | ? | · | ?
COc1ccc(C(=O)Nc2ccc(NC(=O)c3ccco3)cc2)cc1 | 6% | 2%[57.1 µM] | -18% | 2 | -15% | -10% | · | ·

High-throughput results from PubChem.
